# According to publication PMC5540273 (PLoS ONE, 2017):
# “And” between values parts separate entries of the source, which are not always exact repeats. Identical values can stand only once. Like-named read-outs stand apart in the source and are kept apart here.
# Key:
# Settings in all cases: concentration: 1 μM, replicates: in singlicate, n = 1
# FLT3-autoinhibited = system: FLT3-autoinhibited
# FLT3 = system: FLT3
# FLT4 = system: FLT4
# FRK = system: FRK
# FYN = system: FYN
# GAK = system: GAK
# GCN2(Kin.Dom.2,S808G) = system: T1, GCN2(Kin.Dom.2,S808G)
# T1 construct: gene EIF2AK4
# GRK1 = system: GRK1
# GRK2 = system: T2, GRK2
# T2 construct: gene ADRBK1
# GRK3 = system: T3, GRK3
# T3 construct: gene ADRBK2
# 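Note: KINOMEscan kinase panel screen.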
SMILES,%Inh (FLT3-autoinhibited) [%],%Inh (FLT3) [%],%Inh (FLT4) [%],%Inh (FRK) [%],%Inh (FYN) [%],%Inh (GAK) [%],"%Inh (GCN2(Kin.Dom.2,S808G)) [%]",%Inh (GRK1) [%],%Inh (GRK2) [%],%Inh (GRK3) [%],%Inh (FLT3; 1 µM),%Inh (FLT4; 1 µM),%Inh (FRK; 1 µM),%Inh (FYN; 1 µM),%Inh (GAK; 1 µM),"%Inh (GCN2(Kin.Dom.2,S808G); 1 µM)",%Inh (GRK2; 1 µM),%Inh (GRK3; 1 µM),%Inh (FLT3-autoinhibited; 1 µM),%Inh (GRK1; 1 µM)
NS(=O)(=O)c1cccc(-c2ccc3ncc(N4CCOCC4)nc3c2)c1 [GSK1535721],12,0,12,11,16,15,0,3,0,30,,,,,,,,,,
COc1ccc(Nc2nccc(N3CCC(NC(=O)Nc4cc(C)ccc4C)C3)n2)cc1 (stereo not shown) [GSK1379741],0,0,1,0,2,9,0,0,0,0,,,,,,,,,,
Nc1nc(-c2ccc3c(N)n[nH]c3c2)cc(N2CCCC2)n1 [GSK2227430],0,0,0,0,0,0,0,0,0,0,,,,,,,,,,
O=C1NC(=O)C(N2CCc3ccccc32)=C1c1cccc(Cl)c1 [SB-408010],21,0,2,0,0,10,17,53,0,0,,,,,,,,,,
CCc1ccnc(/C=C/c2n[nH]c3cc(Sc4ccccc4C(=O)NC)ccc23)c1,7,19,99.9,17,0,0,18,2,18,7,,,,,,,,,,
O=C(Nc1cccc(-c2nn3ncccc3c2-c2ccnc(Nc3cccc(C(F)(F)F)c3)n2)c1)c1c(F)cccc1F [GSK299495],0,41,40,88,62,1,8,6,0,33,,,,,,,,,,
C[C@@H](Oc1cc(-n2cnc3ccc(NC(=O)NC(C)(C)C)cc32)sc1C(N)=O)c1ccccc1Cl [GSK346294],0,0,1,10,6,0,0,0,0,34,,,,,,,,,,
CC(C)(CN)c1nc(-c2ccc(Cl)c(O)c2)c(-c2ccncc2)[nH]1.O=C(O)C(F)(F)F [SB-477794],0,,,,,,,0,,,0% and 29%,78% and 74%,99.5% and 99.1%,97.3% and 96.8%,71% and 56%,14% and 0%,0% and 26%,65% and 0%,,
Cn1cc(-c2ccc3c(c2)CCN3C(=O)Cc2ccccc2Cl)c2c(N)ncnc21 [GSK2608885],20,99.3,99.8,97.9,97.1,33,81,0,0,0,,,,,,,,,,
COc1cc2c(cc1OC[C@@H](O)CO)ncc1c3ccc(C#N)cc3[nH]c21,90,97.5,7,0,0,98.9,82,16,13,0,,,,,,,,,,
COC(=O)Nc1nc2cc(Oc3ccc(NC(=O)Nc4cc(F)ccc4F)cc3)ccc2[nH]1.Cl [GW701424],14,99.2,85,20,0,0,0,11,0,50,,,,,,,,,,
COc1cc2c(cc1OCCN1CCN(C)CC1)ncc1c3ccc(C#N)cc3[nH]c21,97.4,98.6,0,2,25,99.6,90.8,32,0,0,,,,,,,,,,
N#Cc1ccc(-c2cc(-c3c[nH]nc3-c3ccccn3)ccn2)cc1 [GW693028],0,0,0,25,0,69,0,0,0,70,,,,,,,,,,
Cc1nnc(-c2ccc(C)c(-c3ccc(C(=O)Nc4ccc(NS(C)(=O)=O)cc4)cc3)c2)o1 [GW702865],0,0,8,0,17,0,10,0,0,0,,,,,,,,,,
Cc1cccc(Cn2ccn3c(=O)cc(N4CCOCC4)nc23)c1 [GSK2297542],2,11,0,7,21,20,6,0,0,16,,,,,,,,,,
NS(=O)(=O)CCc1cccc(Nc2nccc(-c3c(-c4cccc(NC(=O)c5c(F)cccc5F)c4)nn4ccccc34)n2)c1 [GSK336735],11,98.9,99.2,97.2,96.7,28,87,0,0,89,,,,,,,,,,
CCCCCc1nc2c(N)ncnc2n1CCCCC [SKF-97255],0,0,0,0,0,0,4,38,0,6,,,,,,,,,,
COCCNC(=O)c1ccc(-c2cc(C(=O)NC3CC3)cc(F)c2C)cc1 [GW868318],0,15,5,32,2,0,12,32,0,18,,,,,,,,,,
COc1ccc(Nc2ncc(C#N)c(Nc3ccccc3C(N)=O)n2)cc1N1CCN(C)CC1.Cl [GSK1558669],99.9,99.8,100,83,96.8,98.1,100,55,35,0,,,,,,,,,,
CN(C1=C(c2ccccc2)C(=O)NC1=O)c1ccccc1 [SB-334860],3,0,20,2,39,7,0,9,8,7,,,,,,,,,,

SMILES,%Inh (FLT3-autoinhibited) [%],%Inh (FLT3) [%],%Inh (FLT4) [%],%Inh (FRK) [%],%Inh (FYN) [%],%Inh (GAK) [%],"%Inh (GCN2(Kin.Dom.2,S808G)) [%]",%Inh (GRK1) [%],%Inh (GRK2) [%],%Inh (GRK3) [%],%Inh (FLT3; 1 µM),%Inh (FLT4; 1 µM),%Inh (FRK; 1 µM),%Inh (FYN; 1 µM),%Inh (GAK; 1 µM),"%Inh (GCN2(Kin.Dom.2,S808G); 1 µM)",%Inh (GRK2; 1 µM),%Inh (GRK3; 1 µM),%Inh (FLT3-autoinhibited; 1 µM),%Inh (GRK1; 1 µM)
O=c1cc(N2CCOCC2)nc2n(Cc3cccc4ccccc34)ccn12 [GSK2333389],3,10,8,0,0,1,1,13,0,0,,,,,,,,,,
Fc1ccc(-c2nn3c(OCC(F)(F)F)cccc3c2-c2ccncc2)cc1 [GW514784],0,4,0,5,0,85,0,0,0,45,,,,,,,,,,
CN1c2ccc(CNc3ccc(F)cc3)cc2-c2c(cnn2C)S1(=O)=O,0,36,0,1,4,0,15,10,0,0,,,,,,,,,,
COc1ccc(CNC(=O)NC2CCN(c3ccnc(Nc4ccc(OC)cc4)n3)C2)cc1 (stereo not shown) [GSK1379727],0,7,0,0,38,0,11,0,0,48,,,,,,,,,,
NCCNS(=O)(=O)c1ccc(-c2ccnc3[nH]ccc23)cc1 [GSK977617],,,,0,,,0,,,,87% and 73%,48% and 21%,,25% and 16%,46% and 19%,,4% and 0%,12% and 36%,27% and 39%,75% and 52%
Cn1ccc2ncnc(Oc3ccc(NC(=O)Nc4ccncc4)c(Cl)c3)c21,0,0,0,0,0,0,11,7,0,0,,,,,,,,,,
CC(C)Oc1ccc2c(-c3ccnc(Nc4ccc(N5CCN(C)CC5)cc4)n3)cnn2n1 [GW696155],70,98.3,30,41,53,96.3,100,5,0,48,,,,,,,,,,
COc1ccc(Nc2nccc(N3CCC(NC(=O)Nc4cccc(C(C)=O)c4)C3)n2)cc1 (stereo not shown) [GSK1379731],0,34,4,0,1,0,0,0,0,4,,,,,,,,,,
COc1ccc(S(=O)(=O)NC2CCN(c3cc(C)nc(Nc4cccc(C#N)c4)n3)CC2)cc1.O=C(O)C(F)(F)F [GSK1653539],0,0,2,0,0,0,0,0,0,0,,,,,,,,,,
CCn1cnc2c(N)ncnc21 [GW345098],0,13,13,10,15,0,6,0,0,0,,,,,,,,,,
COc1ccc(COc2cc(-n3cnc4ccccc43)sc2C(N)=O)cc1 [GSK1024304],0,4,1,0,16,17,0,0,0,10,,,,,,,,,,
Cl.Nc1ncnc2occ(-c3ccc(NC(=O)Nc4cc(C(F)(F)F)ccc4F)cc3)c12 [SB-707548],83,99.4,100,95.7,22,0,8,12,0,36,,,,,,,,,,
O=c1cc(N2CCOCC2)nc2n(Cc3cccc(F)c3)ccn12 [GSK2297430],0,24,9,8,1,14,0,0,0,0,,,,,,,,,,
O=C(Nc1n[nH]c2cc(-c3cccc(F)c3)ccc12)C1CC1 [SB-735464],0,21,0,6,0,9,0,14,0,12,,,,,,,,,,
CC(C)(C)n1cnc2c(N)ncnc21 [SKF-97359],0,19,0,0,0,0,29,0,39,24,,,,,,,,,,
Cc1nnc(-c2ccc3ncc(-c4ccc(S(C)=O)cc4)n3c2)o1 (stereo not shown),20,4,6,29,10,9,0,9,43,0,,,,,,,,,,
Nc1nccc(-c2c(-c3ccc(F)cc3)ncn2C2CCN(CC(F)(F)F)CC2)n1 [SB-236560],0,18,21,1,0,15,48,18,16,0,,,,,,,,,,
O=C(c1ccc(-c2cc(-c3c[nH]nc3-c3ccccn3)ccn2)cc1)N1CCOCC1 [GW812171],0,1,0,0,0,34,0,26,0,20,,,,,,,,,,
[2H]C([2H])(c1cccc(C(F)(F)F)c1C)n1ccn2c(=O)nc(N3CCOCC3)cc12 [GSK2336394],0,12,3,6,44,0,0,0,0,20,,,,,,,,,,
Cl.Cl.Cl.Fc1ccc(-c2ncn(C3CCNCC3)c2-c2ccnc(Nc3ccccc3)n2)cc1 [SB-238039],,,,,,,,,,,4% and 26%,15% and 9%,0% and 35%,0% and 1%,84% and 74%,0% and 27%,0% and 16%,32% and 0%,0% and 18%,32% and 25%
